Screening data as filed in PubChem BioAssay.
Hits are enriched below; roughly 22% of the tested compounds scored in any of these assays.
CYP2C19 inhib = inhibitors of human CYP2C19; 21% of 96,000 active; CYP2C19 Supersomes, luciferin-H EGE luminescence, 30 min; inhibition, % at 5 µM;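 active means CYP2C19 inhibition above a set limit at 5 µM in the primary screen, cut at about 50% in these data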;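 further: plate controls were negative control wells for no effect and 2.5 mM tranylcypromine positive control for full effect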
E-sel TNF inh = TNF alpha driven E-selectin expression inhibition | HUVEC TNFa-induced E-selectin immunofluorescence, high content | inhibition, % at 2 µM | 0.71% of 120,000 active | AID 1246;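 active means inhibition above the batch mean plus 3 SD, and confirmed as a hit on visual image review, cut at about 43% in these data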;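 further: 0% = TNF-stimulated DMSO wells and 100% = unstimulated control wells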
CYP2C9 activ = increases human cytochrome P450 2C9 activity; recombinant CYP2C9, luciferin-H conversion, luminescence; active compounds read high; factor 1 = untreated enzyme, 0 = blocked; AID 1024; activation factor at 5 µM; P11712; 1.4% of 96,000 active;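 active means activation factor of 2 or more for CYP2C9 at a 5 µM dose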;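 further: 0 = sulfaphenazole-blocked wells and 1 = vehicle-only wells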
Target sequence (P11712 whole entry, looked up): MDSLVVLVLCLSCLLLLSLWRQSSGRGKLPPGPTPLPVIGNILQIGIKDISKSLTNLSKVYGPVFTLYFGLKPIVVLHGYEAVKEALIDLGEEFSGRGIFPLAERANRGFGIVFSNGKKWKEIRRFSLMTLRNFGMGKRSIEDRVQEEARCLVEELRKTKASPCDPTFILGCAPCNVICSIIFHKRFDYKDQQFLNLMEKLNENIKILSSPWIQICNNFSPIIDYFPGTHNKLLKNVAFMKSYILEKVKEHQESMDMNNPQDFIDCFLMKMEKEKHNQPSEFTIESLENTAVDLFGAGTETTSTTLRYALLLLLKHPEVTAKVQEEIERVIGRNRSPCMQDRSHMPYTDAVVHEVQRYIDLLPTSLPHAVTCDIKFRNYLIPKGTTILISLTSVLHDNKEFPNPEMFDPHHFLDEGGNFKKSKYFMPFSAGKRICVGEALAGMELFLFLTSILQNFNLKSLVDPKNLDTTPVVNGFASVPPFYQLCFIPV
CYP2C19 activ = cytochrome P450 2C19 (human) activation. recombinant CYP2C19, luciferin-H EGE luminescence; active compounds read high; 0 = fully inhibited enzyme, 1 = untreated enzyme. 96,000 tested, under 10 active. activation factor at 5 µM;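 active means activation factor of at least 2 at 5 µM in the primary screen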;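 further: 0 = wells with 2.5 mM tranylcypromine and 1 = vehicle-only wells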
CYP2C9 inhib = blocks human cytochrome P450 2C9; inhibition, % at 5 µM; AID 777; 20% of 96,000 active; CYP2C9 Supersomes, luciferin-H conversion, luminescence;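 active means blocking of liver enzyme CYP2C9 beyond about 50% at 5 µM, limit read from the data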
F-actin modifier = alters cytoskeleton assembly in HUVEC cells | HUVEC TNFa F-actin phalloidin imaging, high content | inhibition, % at 2 µM | 0.18% of 91,000 active | AID 836;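 active means inhibition above the batch mean plus 3 SD and confirmed as a hit by visual image inspection, cut at about 30% in these data, passing the limit was not always enough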
* = called active by the depositor; x = not tested or not shown.

SMILES	CYP2C19 inhib	E-sel TNF inh	CYP2C9 activ	CYP2C19 activ	CYP2C9 inhib	F-actin modifier
COC(=O)c1sc(S(=O)(=O)Nc2ccc3cn[nH]c3c2)c(C(=O)OC)c1C	52*	0	0.1	0.5	92*	11
O=C(O)[C@H]1CCC(=O)N1Cc1ccco1	-14	43	1.1	1.1	-14	27
O=C(Cc1ccccc1)N[C@H](c1ccccc1)P(=O)(O)CO	-6	-25	1	1.1	-4	0
COC(=O)c1ccc(C(=O)OC)c(NC(=O)CN2CCN(c3ccccc3OC)CC2)c1	20	x	0.8	0.8	17	-14
Cc1n[nH]c(C)c1S(=O)(=O)N1CCc2ccccc21	61*	x	1	0.4	1	10
CCn1c(C(=O)N2CCC(C(=O)NCCCSC3CCCCC3)CC2)cc2sccc21	53*	x	1.7	0.5	-68	24
Cc1c(Cl)ccc2c1NC(=O)[C@]21N[C@@H](CCC(N)=O)[C@H]2C(=O)N(c3ccc(F)cc3)C(=O)[C@H]21	27	19	0.7	0.7	29	-22
Cc1ccc(SCC(=O)NNC(=O)C2CCCCC2)cc1	23	-27	1	0.8	1	-3
COc1c(S(=O)(=O)N2CCCCC2)ccc2c(S(=O)(=O)N3CCCCC3)cccc12	x	2	x	x	x	3
O=c1c(Sc2ccccc2)c(C(F)(F)F)[nH]n1-c1ccccc1	15	6	0	0.8	97*	17
CCOc1ccc(C(C)NC(=O)Nc2ccccc2C(=O)OC)cc1 (stereo not drawn)	70*	x	0.6	0.3	41	7
CC(C)(C)n1ncc2c(=O)n(Cc3c(F)cccc3Cl)cnc21	87*	11	0.7	0.1	32	4
O=C(NCc1ccc2c(c1)OCO2)c1ccc2snnc2c1	66*	-13	0.4	0.3	65*	-1
CCN(CC)S(=O)(=O)c1ccc(-c2nnc(SCC(=O)Nc3cc(OC)cc(OC)c3)o2)cc1	-1	0	1	1	3	23
CCC(CC)c1nnc(NC(=O)CCCN2C(=O)c3ccccc3C2=O)s1	41	13	0.3	0.6	72*	0
O=C(COc1ccc(Cl)cc1)Nc1ccc(N2CCN(C(=O)c3ccco3)CC2)cc1	51*	5	0.7	0.5	32	-2
CCOC(=O)C1CCCN(Cc2cc(Br)ccc2OC)C1 (stereo not drawn)	79*	-15	0.4	0.2	63*	x
CC(C)CN(CC(C)C)S(=O)(=O)N1CCC(C(=O)NC2CCCCCCC2)CC1	3	-11	0.9	1	9	x
N#Cc1ccccc1NC(=O)c1cc(=O)c2ccccc2o1	x	8	x	x	x	x
O=C(Nc1nncs1)C1c2ccccc2Oc2ccccc21	54*	4	0.7	0.5	34	14
CCNC(=O)NC(=O)C(C)OC(=O)c1oc2ccc(OC)cc2c1C (stereo not drawn)	-2	-17	0.8	1	17	-14
S=c1[nH]nc(COc2ccccc2)n1/N=C/c1cccs1	x	-5	x	x	x	x
Cc1cc(C)n(CC(O)Cn2c3ccccc3c3ccccc32)n1 (stereo not drawn)	82*	9	0.4	0.2	61*	7
COc1ccc(OC)c(NC(=O)CCNS(=O)(=O)c2ccc3c(c2)c(=O)n(C)c(=O)n3C)c1	x	-35	x	x	x	x
CN(C)c1ccc(NC(=O)c2cccc(N3C(=O)CCC3=O)c2)cc1	20	4	0.8	0.8	18	x
COc1ccc(Cc2nn3c(-c4cc(OC)c(OC)c(OC)c4)nnc3s2)cc1	69*	18	0.3	0.3	75*	10
CN(C)c1cc(O)c(C(=S)Nc2ccccc2)c(N(C)C)c1	79*	x	0.9	0.2	5	x
CCN(CC)S(=O)(=O)N1CCC(C(=O)NCCN2CCOCC2)CC1	-6	-22	1.1	1.1	-10	22
COc1ccc(-n2c(C)cc(C=O)c2C)cc1Cl	59*	-14	0.8	0.4	16	-4
Cc1ccc(C2N(c3ccc(Cl)c(Cl)c3)C(=O)C3CCCN32)o1 (stereo not drawn)	31	-7	1	0.7	2	-24
